# Assay results reported in PubChem BioAssay.
# Where “and” joins values, the source holds several entries; their conditions need not be identical. Identical values can stand only once. Records with an inconclusive call do not appear. Calls of active or inactive are those of the source. Unless noted, the rule behind the calls is not given here.
# What was measured:
# [1] = growth inhibition of DIPG glioma cells, dose response, cell-based, SU-DIPG-XVII, MIPE5.0, CellTiter-Glo, qHTS (AID 1347060; cut-off not given, nearly all actives have AC50 up to about 26 µM;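 for AC50: cells exposed to compound for 48 hours before viability readout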); conditions: SU-DIPG-XVII viability, CellTiter-Glo ATP luminescence
# [2] = growth inhibition of DIPG glioma cells, dose response, cell-based, SU-DIPG-XIII, MIPE4.0, CellTiter-Glo, qHTS (AID 1347061; cut-off not given, nearly all actives have AC50 up to about 37 µM;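 note: cells exposed to compound for 48 hours before readout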); conditions: SU-DIPG-XIII viability, CellTiter-Glo ATP luminescence
# [3] = growth inhibition of DIPG glioma cells, dose response, cell-based, SU-DIPG-IV, MIPE4.0, CellTiter-Glo, qHTS (AID 1347063; cut-off not given, nearly all actives have AC50 up to about 30 µM;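 note: compound exposure lasted 48 hours before the viability readout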); conditions: SU-DIPG-IV viability, CellTiter-Glo ATP luminescence
# [4] = growth inhibition of DIPG glioma cells, dose response, cell-based, SU-DIPG-XIII, MIPE5.0, CellTiter-Glo, qHTS (AID 1347064; cut-off not given, nearly all actives have AC50 up to about 23 µM); conditions: SU-DIPG-XIII viability, CellTiter-Glo ATP luminescence
# [5] = SU-DIPG-VI glioma cell viability, MIPE4.0 library, CellTiter-Glo luminescence, qHTS (AID 1347066; cut-off not given, nearly all actives have AC50 up to about 30 µM;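 note: cells exposed to compound for 48 hours before readout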); conditions: CellTiter-Glo ATP luminescence
# [6] = JHH-DIPG-1 glioma cell viability, MIPE5.0 library, CellTiter-Glo luminescence, qHTS (AID 1347067; cut-off not given, nearly all actives have AC50 up to about 26 µM;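 note: cells exposed to compound for 48 hours before readout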); conditions: JHH-DIPG-1 glioma viability, CellTiter-Glo ATP luminescence
# [7] = SU-DIPG-XXV glioma cell viability, MIPE5.0 library, qHTS (AID 1347068; cut-off not given, nearly all actives have IC50 up to about 30 µM)
# [8] = target: ATP-dependent translocase ABCB1 (Homo sapiens) (UniProt P08183); assay: MDR1 (ABCB1) efflux transporter inhibition, cell-based (AID 377; in the data active = fluorescence slope change above about 50%); conditions: MDR1-expressing cells, fluorescent substrate accumulation slope; stronger effect = higher value; concentration not given here
# [9] = reducers of polyQ inclusions in PC12 cells, cell-based, NGF-treated PC12, GFPQ80 (AID 1614); conditions: PC12 NGF-treated GFP-polyQ80 inclusion reduction;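 note: lower means fewer inclusions and 0 means no inclusions at all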
# [10] = Cy5 fluorescence interference with SSB-bound oligo, artefact control for HCV NS3 helicase inhibitor project, biochemical, NIH Clinical Collection, E. coli SSB (AID 743268)
# [11] = tested on: Hepatitis C virus NS3 helicase; assay: HCV NS3 helicase inhibitors, primary screen, biochemical, fluorescence polarization, NIH Clinical Collection (AID 743270); conditions: NS3 helicase binding to Cy5-dT15 DNA, stronger effect = higher value, concentration not given here
# [12] = target: Single-stranded DNA-binding protein (Escherichia coli (strain K12)) (UniProt P0AGE0); assay: E. coli SSB displacement from DNA, counter-screen for HCV NS3 helicase inhibitor project, biochemical, fluorescence polarization, NIH Clinical Collection (AID 743271; in the data active = inhibition above about 28%); conditions: stronger effect = higher value, concentration not given here
# [13] = fluorescence interference in NS3h assay format, artefact control for HCV NS3 helicase inhibitor project, biochemical, NIH Clinical Collection (AID 743272); conditions: fluorescence interference counterscreen, stronger effect = lower value;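 note: HCV NS3 helicase with a Cy5 labelled single stranded DNA probe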
# [14] = tested on: Neuropilin-2 / VEGF-C interaction (human); assay: inhibitors of NRP2–VEGF-C binding, biochemical, microplate binding format, z-score (AID 743281); conditions: microplate NRP2/VEGF-C binding assay; stronger effect = lower value
# [15] = modulation of C. elegans fzo-1 (AID 1259413);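 note: fzo-1 mutant C. elegans worms in liquid wells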; conditions: C. elegans fzo-1 modulator screen, mean read-out; stronger effect = higher value
# [16] = tested on: F380Y/beta1; assay: modulators of BK channel variants, profiling panel, selectivity assay, cell-based, U2OS BacMam, thallium flux, beta subunits (AID 1259406;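 active = thallium flux through the channel raised or lowered by more than 3 SD from vehicle-only wells, actives on both sides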;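 note: initial slope of Thallos dye fluorescence rise after thallium is added; log ratio against the mean of 0.3% DMSO vehicle wells on the same plate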); conditions: at 30 µM
# [17] = tested on: F380Y/beta4; assay: as above; conditions: at 30 µM
# [18] = tested on: R275C/beta4; assay: as above; conditions: at 30 µM
# [19] = tested on: R275C/Slo1WT/beta2; assay: as above; conditions: at 30 µM
# [20] = ICB984 medulloblastoma cell growth inhibition, synergistic combos for chromothripsis tumors, cisplatin or BGB combos (AID 1671451); conditions: ICB984 medulloblastoma cells, drug combinations, stronger effect = higher value;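 note: cells exposed for 96 hours before readout; 0% = vehicle DMSO and 100% = killing by high DMSO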
# ATP-dependent translocase ABCB1 (Homo sapiens), sequence (P08183 whole entry, looked up): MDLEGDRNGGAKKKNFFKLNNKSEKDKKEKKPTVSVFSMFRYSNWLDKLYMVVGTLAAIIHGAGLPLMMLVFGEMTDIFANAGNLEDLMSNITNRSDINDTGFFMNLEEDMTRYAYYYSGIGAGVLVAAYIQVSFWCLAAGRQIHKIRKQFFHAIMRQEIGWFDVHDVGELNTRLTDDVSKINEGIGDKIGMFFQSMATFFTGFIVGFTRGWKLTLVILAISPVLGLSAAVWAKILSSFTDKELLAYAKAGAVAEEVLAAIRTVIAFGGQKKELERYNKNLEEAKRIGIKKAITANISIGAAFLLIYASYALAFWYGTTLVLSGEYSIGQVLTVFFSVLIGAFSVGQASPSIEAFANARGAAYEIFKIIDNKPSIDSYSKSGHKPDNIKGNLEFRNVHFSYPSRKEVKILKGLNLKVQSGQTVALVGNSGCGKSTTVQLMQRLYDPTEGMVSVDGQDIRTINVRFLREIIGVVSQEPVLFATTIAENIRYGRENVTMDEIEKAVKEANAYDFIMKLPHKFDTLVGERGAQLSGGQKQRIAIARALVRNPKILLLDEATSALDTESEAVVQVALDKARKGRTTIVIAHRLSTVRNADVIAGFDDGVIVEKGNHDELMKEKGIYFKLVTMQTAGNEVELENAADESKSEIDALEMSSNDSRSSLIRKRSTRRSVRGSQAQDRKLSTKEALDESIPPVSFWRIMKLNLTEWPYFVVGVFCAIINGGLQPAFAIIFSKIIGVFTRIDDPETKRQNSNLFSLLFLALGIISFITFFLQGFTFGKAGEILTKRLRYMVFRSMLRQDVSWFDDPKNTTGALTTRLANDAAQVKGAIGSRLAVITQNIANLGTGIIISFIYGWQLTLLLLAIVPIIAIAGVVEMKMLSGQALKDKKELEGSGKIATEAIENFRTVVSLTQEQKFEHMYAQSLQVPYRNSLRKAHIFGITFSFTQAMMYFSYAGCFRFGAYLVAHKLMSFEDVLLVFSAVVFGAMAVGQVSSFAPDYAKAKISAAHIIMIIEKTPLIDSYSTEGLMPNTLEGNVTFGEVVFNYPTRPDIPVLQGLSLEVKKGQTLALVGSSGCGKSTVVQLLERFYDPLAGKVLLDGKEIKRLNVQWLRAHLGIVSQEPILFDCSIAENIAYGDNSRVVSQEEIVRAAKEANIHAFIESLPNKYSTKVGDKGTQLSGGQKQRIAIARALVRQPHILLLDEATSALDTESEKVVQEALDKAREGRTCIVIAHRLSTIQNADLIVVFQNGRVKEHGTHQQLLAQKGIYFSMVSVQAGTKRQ
smiles,measurement,setting,value
N[C@@H]1C[C@H]1c1ccccc1,outcome,[1],inactive
same,outcome,[2],inactive
same,outcome,[3],inactive
same,outcome,[4],inactive
same,outcome,[5],inactive
same,outcome,[6],inactive
same,outcome,[7],inactive
C[C@H]1C(=O)O[C@@H]2CCN3CC=C(COC(=O)[C@](C)(O)[C@]1(C)O)[C@H]23,fluorescence slope change,[8],24.9% (inactive)
same,inclusion score,[9],2
CC(C)(C)NCC(O)c1cc(Cl)c(N)c(Cl)c1 (centres undefined),fluorescence slope change,[8],-2.7% (inactive)
same,inclusion score,[9],2
Clc1ccc(CSC(Cn2ccnc2)c2ccc(Cl)cc2Cl)cc1 (centres undefined),fluorescence slope change,[8],21.9% (inactive)
Oc1ccc(Cl)cc1,inclusion score,[9],2
CCC1(CC)C(=O)C=CNC1=O,fluorescence slope change,[8],54.5% (active)
same,inclusion score,[9],2
NC(=O)c1cc([N+](=O)[O-])cc([N+](=O)[O-])c1,inclusion score,[9],2
O=c1oc2ccccc2c(O)c1Cc1c(O)c2ccccc2oc1=O,fluorescence slope change,[8],-7.2% (inactive)
same,inclusion score,[9],1
COc1ccc(Cc2nccc3cc(OC)c(OC)cc23)cc1OC,fluorescence slope change,[8],84.8% (active)
same,inclusion score,[9],2
CC(C)[N+](C)(CCC(C(N)=O)(c1ccccc1)c1ccccc1)C(C)C,inclusion score,[9],1.5
CNC(C)(C)Cc1ccccc1,fluorescence slope change,[8],29.7% (inactive)
same,inclusion score,[9],2
Clc1ccc(C(OCCN2CCCCC2)c2ccccc2)cc1 (centres undefined),fluorescence slope change,[8],54.5% (active)
Cc1cc(O)ccc1Cl,inclusion score,[9],2
C[C@@H]1CC[C@H]2[C@@H](C)C(=O)O[C@@H]3O[C@@]4(C)CC[C@@H]1[C@]32OO4,outcome,[1],inactive
same,outcome,[2],inactive
same,outcome,[5],inactive
same,outcome,[6],inactive
same,outcome,[7],inactive
C[C@@H]1O[C@@H](O[C@H]2C[C@@H](O)[C@]3(CO)[C@H]4[C@H](O)C[C@]5(C)[C@@H](C6=CC(=O)OC6)CC[C@]5(O)[C@@H]4CC[C@]3(O)C2)[C@H](O)[C@H](O)[C@H]1O,AC50,[1],52.5 nM (active)
same,AC50,[2],13.2 nM (active)
same,AC50,[3],14.8 nM (active)
same,AC50,[5],29.6 nM (active)
same,AC50,[6],18.6 nM (active)
CC(=O)Nc1cc([As](=O)(O)O)ccc1O,inclusion score,[9],2
NC(=O)CN1CCCC1=O,fluorescence slope change,[8],61.1% (active)
same,inclusion score,[9],2
Cc1cccc(C)c1NC1=NCCCS1,fluorescence slope change,[8],18% (inactive)
same,inclusion score,[9],2
O=[N+]([O-])O[C@H]1CO[C@H]2[C@@H]1OC[C@H]2O[N+](=O)[O-],fluorescence slope change,[8],-12.8% (inactive)
same,inclusion score,[9],1
COc1c2c(cc3c1OCO3)CCN(C)C2,fluorescence slope change,[8],4% (inactive)
C[N+]1(CCC(C(N)=O)(c2ccccc2)c2ccccc2)CCCCC1,fluorescence ratio,[10],1.01 (inactive)
same,inhibition,[11],-1.98% (inactive)
same,inhibition,[12],-0.1% (inactive)
same,fluorescence ratio,[13],0.95 (inactive)
same,z-score,[14],-0.188 (inactive)
same,mean signal,[15],231 (inactive)
same,log fold change Tl+ flux,[16],-0.0163 (inactive)
same,log fold change Tl+ flux,[17],-0.00383 (inactive)
same,log fold change Tl+ flux,[18],-0.0252 (inactive)
same,log fold change Tl+ flux,[19],0.0123 (inactive)
O=P1(NCCCl)OCCCN1CCCl (centres undefined),outcome,[1],inactive
same,outcome,[2],inactive
same,outcome,[4],inactive
same,outcome,[5],inactive
same,outcome,[6],inactive
same,outcome,[7],inactive
same,inhibition,"[20]; BGB IC20 combo, at 0.005 µM",-4.87% and -19.5%
same,inhibition,"[20]; BGB IC40 combo, at 0.005 µM",-32.7% and -24.5%
same,inhibition,"[20]; BGB IC40 combo, at 0.05 µM",-25.4% and -42.1%
same,inhibition,[20]; at 0.5 µM,-22% (inactive) and -43% (inactive)
same,inhibition,"[20]; cisplatin combo, at 0.05 µM",-25.4% and -47.2%
same,inhibition,"[20]; cisplatin combo, at 0.5 µM",-28.2% and -28.3%
same,inhibition,"[20]; cisplatin combo, at 5 µM",-18% and -28.2%
same,inhibition,"[20]; measured here: 5 uM single agent, at 5 µM",-4.46% and 4.1%
CNCC(O)c1ccc(O)cc1 (centres undefined),fluorescence ratio,[10],0.99 (inactive)
same,inhibition,[11],-1.09% (inactive)
same,inhibition,[12],-0.39% (inactive)
same,fluorescence ratio,[13],0.96 (inactive)
same,z-score,[14],-0.502 (inactive)
same,mean signal,[15],258 (inactive)
same,outcome,[1],inactive
same,outcome,[2],inactive
same,outcome,[3],inactive
same,outcome,[4],inactive
same,outcome,[5],inactive
same,outcome,[6],inactive
same,outcome,[7],inactive
same,log fold change Tl+ flux,[16],-4.2e-05 (inactive)
same,log fold change Tl+ flux,[17],-0.01 (inactive)
same,log fold change Tl+ flux,[18],-0.013 (inactive)
same,log fold change Tl+ flux,[19],0.0309 (inactive)
CCC(COC(=O)c1cc(OC)c(OC)c(OC)c1)(c1ccccc1)N(C)C (centres undefined),fluorescence ratio,[10],0.98 (inactive)
same,inhibition,[11],-1.19% (inactive)
same,inhibition,[12],-0.87% (inactive)
same,fluorescence ratio,[13],0.98 (inactive)
same,z-score,[14],-1.07 (inactive)
same,mean signal,[15],257 (inactive)
same,log fold change Tl+ flux,[16],-0.135 (active)
same,log fold change Tl+ flux,[17],-0.301 (active)
same,log fold change Tl+ flux,[18],-0.198 (active)
same,log fold change Tl+ flux,[19],-0.104 (active)
CN(C)C(=O)Oc1cc(OC(=O)N(C)C)cc(C(O)CNC(C)(C)C)c1 (centres undefined),fluorescence slope change,[8],19% (inactive)
CN1CCN(C(=O)O[C@H]2c3nccnc3C(=O)N2c2ccc(Cl)cn2)CC1,fluorescence ratio,[10],1 (inactive)
same,inhibition,[11],-4.09% (inactive)
same,inhibition,[12],-4.29% (inactive)
same,fluorescence ratio,[13],1.03 (inactive)
same,mean signal,[15],290 (active)
same,outcome,[2],inactive
same,outcome,[3],inactive
same,outcome,[5],inactive
same,log fold change Tl+ flux,[16],-0.0113 (inactive)
same,log fold change Tl+ flux,[17],-0.00667 (inactive)
same,log fold change Tl+ flux,[18],0.00608 (inactive)
same,log fold change Tl+ flux,[19],-0.0138 (inactive)
Oc1cc(Cl)ccc1Oc1ccc(Cl)cc1Cl,fluorescence ratio,[10],1.01 (inactive)
same,inhibition,[11],2.27% (inactive)
same,inhibition,[12],-0.48% (inactive)
same,fluorescence ratio,[13],0.91 (inactive)
same,mean signal,[15],192 (inactive)
same,log fold change Tl+ flux,[16],-0.302 (active)
same,log fold change Tl+ flux,[17],-0.429 (active)
same,log fold change Tl+ flux,[18],0.0409 (inactive)
same,log fold change Tl+ flux,[19],-0.125 (active)
Nc1ccncc1,inclusion score,[9],2
NC(=O)OCCCc1ccccc1,fluorescence ratio,[10],1.07 (inactive)
same,inhibition,[11],0.4% (inactive)
same,inhibition,[12],-1.64% (inactive)
same,fluorescence ratio,[13],1.03 (inactive)
same,z-score,[14],-0.636 (inactive)
same,mean signal,[15],256 (inactive)
same,log fold change Tl+ flux,[16],0.00909 (inactive)
same,log fold change Tl+ flux,[17],0.0583 (inactive)
same,log fold change Tl+ flux,[18],-0.0265 (inactive)
same,log fold change Tl+ flux,[19],0.0397 (inactive)
COc1cccc([C@@]2(O)CCCC[C@@H]2CN(C)C)c1,z-score,[14],0.404 (inactive)
same,mean signal,[15],274 (inactive)
same,log fold change Tl+ flux,[16],-0.0211 (inactive)
same,log fold change Tl+ flux,[17],-0.0244 (inactive)
same,log fold change Tl+ flux,[18],-0.00931 (inactive)
same,log fold change Tl+ flux,[19],0.0567 (inactive)
COc1cc(N)c(Cl)cc1C(=O)NC1CN2CCC1CC2 (centres undefined),fluorescence ratio,[10],0.94 (inactive)
same,inhibition,[11],-2.77% (inactive)
same,inhibition,[12],9.91% (inactive)
same,fluorescence ratio,[13],0.87 (inactive)
same,z-score,[14],-0.38 (inactive)
same,mean signal,[15],253 (inactive)
CCOC(=O)c1cncn1C(C)c1ccccc1 (centres undefined),log fold change Tl+ flux,[16],0.00176 (inactive)
same,log fold change Tl+ flux,[17],0.0301 (inactive)
same,log fold change Tl+ flux,[18],-0.000383 (inactive)
same,log fold change Tl+ flux,[19],-0.0322 (inactive)
CC[C@]1(O)CC[C@H]2[C@@H]3CCC4=CCCC[C@@H]4[C@H]3CC[C@@]21C,fluorescence ratio,[10],1.02 (inactive)
same,inhibition,[11],-2.77% (inactive)
same,inhibition,[12],1.44% (inactive)
same,fluorescence ratio,[13],1.02 (inactive)
same,log fold change Tl+ flux,[16],-0.128 (active)
same,log fold change Tl+ flux,[17],-0.128 (active)
same,log fold change Tl+ flux,[18],0.243 (active)
same,log fold change Tl+ flux,[19],0.0508 (inactive)
CCN(CC)CCOC(=O)C(O)(c1ccccc1)c1ccccc1,fluorescence ratio,[10],0.99 (inactive)
same,inhibition,[11],-1.19% (inactive)
same,inhibition,[12],-0.87% (inactive)
same,fluorescence ratio,[13],0.98 (inactive)
same,z-score,[14],0.28 (inactive)
same,mean signal,[15],281 (inactive)
same,log fold change Tl+ flux,[16],-0.00425 (inactive)
same,log fold change Tl+ flux,[17],0.0464 (inactive)
same,log fold change Tl+ flux,[18],0.00187 (inactive)
same,log fold change Tl+ flux,[19],-0.00361 (inactive)
C=C1C[C@@H]2[C@H](CC[C@]3(C)C(=O)CC[C@@H]23)[C@@]2(C)C=CC(=O)C=C12,fluorescence ratio,[10],1.07 (inactive)
same,inhibition,[11],2.77% (inactive)
same,inhibition,[12],2.98% (inactive)
same,fluorescence ratio,[13],1.05 (inactive)
same,outcome,[1],inactive
same,outcome,[2],inactive
same,outcome,[4],inactive
same,outcome,[5],inactive
same,outcome,[6],inactive
same,log fold change Tl+ flux,[16],0.059 (inactive)
same,log fold change Tl+ flux,[17],0.013 (inactive)
same,log fold change Tl+ flux,[18],0.0226 (inactive)
same,log fold change Tl+ flux,[19],0.0155 (inactive)
